{"source": "PubChem BioAssay AID743279", "about": "(National Center for Advancing Translational Sciences (NCATS), 2014)", "note": "Out of some 360,000 compounds screened, about 17,000 (4.7%) were called active. Roughly 5% stayed inconclusive and do not appear here. Many of the other results were omitted from the sample, so actives are more common in it than they were. Unmarked numbers belong to inactive results. No stated cut-off is given here; in the data, active means activity change below about -50%; inconclusive means mostly about -30% to -49%; inactive means weaker than that. On the % scale 0 is the no-effect control and ±100 the full control effect."}
{"test": "qHTS for Inhibitors of Inflammasome Signaling: IL-1-beta AlphaLISA Primary Screen", "conditions": "THP-1 LPS/ATP IL-1B secretion, 16 h; at 57.5 µM, hits give low values", "in_short": "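THP-1 cells pretreated 1 hr with compounds (up to 57.5 uM final), then stimulated with LPS (250 ng/mL final) plus ATP (1.25 mM final); secreted IL-1B measured by AlphaLISA after 16 hr, decreased signal indicating inhibition.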"}
{"compound": "CC(/C=N/NC(=O)c1cc(-c2ccc3ccccc3c2)n[nH]1)=C\\c1ccco1", "activity change": "-29.4%"}
{"compound": "O=[N+]([O-])c1ccc2[nH]c3c(c2c1)CCCC3O", "note": "(centres undefined)", "activity change": "-14.8%"}
{"compound": "COc1ccc(CSc2nnnn2-c2ccc(O)cc2)cc1F", "activity change": "-64.2% (active)"}
{"compound": "O=C(O)c1ccc(NC(=O)c2cn(-c3ccccc3)nc2-c2ccc(Cl)cc2)cc1", "activity change": "-53.3% (active)"}
{"compound": "CCN(CC)S(=O)(=O)c1ccc(N2CCOCC2)c(NC(=O)c2ccc(=O)n(C)n2)c1", "activity change": "8.34%"}
{"compound": "COc1cc(/C=C/C2=CC(C)(C)NC(=S)N2)cc(OC)c1OC", "activity change": "-71.3% (active)"}
{"compound": "O=C(COc1ccc2ccccc2c1)N1CCN(C(=O)c2cccs2)CC1", "activity change": "-11.7%"}
{"compound": "CCc1ccc(CNC(=O)C2CCN(c3nnc(C)c4c(C)n(-c5ccc(C)cc5)nc34)CC2)cc1", "activity change": "-55% (active)"}
{"compound": "CC1CN(Cc2ccco2)C(=S)N(c2ccccc2)C1=O", "note": "(centres undefined)", "activity change": "3.29%"}
{"compound": "CN(CC(=O)Nc1ccccc1[N+](=O)[O-])Cc1ccc(Br)cc1", "activity change": "-6.83%"}
{"compound": "C=CCn1c2c(c3ccccc31)CCC2", "activity change": "0%"}
{"compound": "CC(=O)Nc1cc(-c2ccc(N3CCN(C)CC3)cc2)cn2c(-c3ccc(F)cc3)cnc12", "activity change": "-91.8% (active)"}
{"compound": "C/C(=N/Nc1nc(-c2ccccc2)c(CC(=O)O)s1)c1ccccc1", "activity change": "-6.09%"}
{"compound": "OC(CNCC1CCCO1)Cn1c2ccc(Br)cc2c2cc(Br)ccc21", "note": "(centres undefined)", "activity change": "-62.5% (active)"}
{"compound": "COc1ccc(CCc2nnc(CCC(=O)NCc3cnn(-c4ccccc4C)c3)o2)cc1", "activity change": "0%"}
{"compound": "O=C(Nc1ccc(Cl)c(C(F)(F)F)c1)C1Cc2c(-c3ccccc3Oc3ccccc3)ccnc2O1", "note": "(centres undefined)", "activity change": "-13.9%"}
{"compound": "CNc1nc(=O)n(C2CCCO2)cc1C", "note": "(centres undefined)", "activity change": "-1.08%"}
{"compound": "COc1ccc(CCNc2cc(C)nc3c(-c4ccc(Cl)cc4)c(C)nn23)cc1OC", "activity change": "15.4%"}
{"compound": "COc1ccc(OC)c(C(=O)c2ccc(C(=O)N3CCN(Cc4csc(C)n4)CC3)cc2)c1", "activity change": "27.4%"}
{"compound": "CC(C)(C)C(=O)CN1C2=NCCN2c2ccccc21", "activity change": "0%"}
{"compound": "CCOC(=O)c1cc2cc3ccccc3cc2oc1=O", "activity change": "-12.5%"}
{"compound": "COc1ccc(/C=C/C(=O)c2cc(Br)ccc(=O)c2O)cc1", "activity change": "-2.15%"}
{"compound": "COC(=O)c1ccc(NC(=O)C23CC4CC(C2)CC(n2cnc(Cl)n2)(C4)C3)cc1", "activity change": "54.6%"}
{"compound": "CONC(=O)c1cc(OCC(F)(F)F)ccc1OCC(F)(F)F", "activity change": "-0.808%"}
{"compound": "CN(c1ccc(O)cc1)c1nc(-c2cccnc2)cs1", "activity change": "40.3%"}
{"compound": "CC(C)(C)c1ccc(Cn2nnc3c(=O)[nH]c(C4CCCN(C(=O)c5ccco5)C4)nc32)cc1", "note": "(centres undefined)", "activity change": "-12.5%"}
{"compound": "O=C(Nc1ccccc1)c1ccccc1Br", "activity change": "9.09%"}
{"compound": "COc1ccc(CN2C(=O)C(CC(=O)NCCN3CCOCC3)CC(C(=O)N(C(C)C)C(C)C)=C2C)cc1", "note": "(centres undefined)", "activity change": "15.9%"}
{"compound": "Cn1cnnc1Sc1ccc(CN2CCN(C3CCCC3)C(CCO)C2)o1", "note": "(centres undefined)", "activity change": "0.321%"}
{"compound": "O=S(=O)(Cc1cc(Cl)nc(-c2cccnc2)n1)c1ccccc1", "activity change": "-98.6% (active)"}
{"compound": "CC(C)(C)NCc1cc(Br)ccc1OC1CCCC1", "activity change": "-13.9%"}
{"compound": "Cc1cc(=O)oc2cc(NC(=O)C3CC(=O)N(Cc4ccccc4)C3)ccc12", "note": "(centres undefined)", "activity change": "0%"}
{"compound": "CCn1cc(CN2CCC(C(=O)Nc3cccc(-c4cccc(Cl)c4)c3)CC2)cn1", "activity change": "-79.5% (active)"}
{"compound": "CCOC(=O)N1CCN(C(c2ccnc3ccccc23)c2nnnn2-c2c(C)cccc2C)CC1", "note": "(centres undefined)", "activity change": "-14.1%"}
{"compound": "CC(=O)N1CCN(CC(=O)Nc2ccc(SC(F)F)cc2)CC1", "activity change": "8.74%"}
{"compound": "COc1ccc(Cn2c(-c3ccc(Cl)cc3)c[n+]3ccccc23)cc1", "activity change": "-79.9% (active)"}
{"compound": "COc1cccc(CNC(=O)c2n[nH]c3ccccc23)c1", "activity change": "-5.24%"}
{"compound": "CCOc1c2ccc(C(=O)NCc3ccc4c(c3)OCO4)cc2nn1C", "activity change": "-4.17%"}
{"compound": "COc1ccc2sc(-c3ccc(N(C)C)cc3)c(-c3ccc4cc[nH]c4c3)c2c1", "activity change": "-13.1%"}
{"compound": "O=C(N[C@H]1CC[C@H](CC(=O)N2CCCCC2)O[C@@H]1CO)c1cccc(F)c1", "activity change": "34.1%"}
{"compound": "Cn1c(NN)nc2sc3c(c2c1=O)CCC3", "activity change": "26.1%"}
{"compound": "COc1ccc(NS(=O)(=O)c2ccc(O)c(C(=O)OCC(=O)NC3CCCCC3)c2)cc1", "activity change": "40.3%"}
{"compound": "Cc1ccc(-n2cc(CN(C)Cc3nccn3C)c(-c3cccc(C)c3)n2)cc1", "activity change": "-85.3% (active)"}
{"compound": "c1ccc(-c2ccccc2OCCN2CCCCC2)cc1", "activity change": "-0.581%"}
